High-throughput results: PubChem, National Center for Advancing Translational Sciences (NCATS)
The list is not random: actives were taken first. Their share in the collection is about 9.2%.
ELG1 genotoxic: qHTS screen for small molecules that induce genotoxicity in human embryonic kidney (HEK293T) cells expressing luciferase-tagged ELG1; HEK293T ELG1-luciferase reporter, luminescence, 16 h; Potency, µM (titrated, usually from 46 µM), usual class: activators; actives 1.3% (n = 330,000); AID 504466, 2011; further: nearly all actives have a fitted effect of over 60% in size
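Step 1: seed 2,000 HEK293T ELG1-luciferase cells per well. Step 2: add compound or DMSO, incubate 16 hr at 37 °C. Step 3: ONE-Glo, 30 min at room temperature, read luminescence.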
SMN2 splice up: qHTS Assay for Enhancers of SMN2 Splice Variant Expression; actives 2.8% (n = 210,000); HEK293 SMN2-luciferase splicing reporter, luminescence, 30-36 h; Potency, µM (series often up to 46.1 µM), hits mostly activators; further: nearly all actives have a fitted effect of over 55% in size
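qHTS luciferase splicing reporter: luminescence rises when SMN2 exon 7 is included in transfected HEK293 cells. Compound exposure lasted 30-36 h at 37C, with 4.5 mM final sodium butyrate as control, followed by a ONE-Glo read.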
Rab9 prom act: qHTS Assay for Rab9 Promoter Activators; Potency, µM (doses to about 9.22 µM), usual class: activators; Huh7 Rab9 promoter-luciferase reporter, luminescence, 24 h; actives 2.8% (n = 320,000); AID 485297, 2010; further: nearly all actives have a fitted effect of over 60% in size
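Cell-based reporter: Huh7 stable for Rab9 promoter-driven luciferase, plated in reduced-serum medium with 10% FBS at 1500 cells/well, compound-treated 24 h at 37 °C, luminescence read after 10 min reagent.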
NPC1 prom act: qHTS Assay for NPC1 Promoter Activators; actives 2.4% (n = 320,000); AID 485313, 2010; Potency, µM (titrated, usually from 9.22 µM), most hits filed as activators; Huh7 NPC1 promoter luciferase reporter, 24 h; further: nearly all actives have a fitted effect of over 60% in size
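Stable NPC1-promoter luciferase Huh7 line; cpd (DMSO) 24 h, 37 °C, 5% CO2; Amplite luciferase reagent 10 min RT; luminescence readout. qHTS format.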
ELG1 repair inh: qHTS screen for small molecules that inhibit ELG1-dependent DNA repair in human embryonic kidney (HEK293T) cells expressing luciferase-tagged ELG1; Potency, µM (doses to about 46.1 µM), hits mostly inhibitors; HEK293T ELG1-luciferase reporter, luminescence, 16 h; DNA damage induced by 5-fluorouridine; actives 2.3% (n = 330,000); further: nearly all actives have a fitted effect of over 55% in size
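HEK293T cells expressing luciferase-tagged ELG1 (2,000/well) received 5-Fluorouridine plus compound or DMSO for 16 hr at 37 °C. Luciferase was read by ONE-Glo luminescence after 30 min at room temperature.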
FLuc modulator: qHTS profiling assay for firefly luciferase inhibitor/activator using purifed enzyme and Km concentrations of substrates (counterscreen for miR-21 project); Luciferin 4-monooxygenase (Photinus pyralis), P08659; purified FLuc, Km substrates, luminescence inhibition; Potency, µM (highest dose often 57.5 µM), most hits filed as inhibitors; actives 6.9% (n = 360,000); AID 588342, 2011; further: nearly all actives have a fitted effect of over 55% in size
Target sequence (P08659 whole entry, looked up): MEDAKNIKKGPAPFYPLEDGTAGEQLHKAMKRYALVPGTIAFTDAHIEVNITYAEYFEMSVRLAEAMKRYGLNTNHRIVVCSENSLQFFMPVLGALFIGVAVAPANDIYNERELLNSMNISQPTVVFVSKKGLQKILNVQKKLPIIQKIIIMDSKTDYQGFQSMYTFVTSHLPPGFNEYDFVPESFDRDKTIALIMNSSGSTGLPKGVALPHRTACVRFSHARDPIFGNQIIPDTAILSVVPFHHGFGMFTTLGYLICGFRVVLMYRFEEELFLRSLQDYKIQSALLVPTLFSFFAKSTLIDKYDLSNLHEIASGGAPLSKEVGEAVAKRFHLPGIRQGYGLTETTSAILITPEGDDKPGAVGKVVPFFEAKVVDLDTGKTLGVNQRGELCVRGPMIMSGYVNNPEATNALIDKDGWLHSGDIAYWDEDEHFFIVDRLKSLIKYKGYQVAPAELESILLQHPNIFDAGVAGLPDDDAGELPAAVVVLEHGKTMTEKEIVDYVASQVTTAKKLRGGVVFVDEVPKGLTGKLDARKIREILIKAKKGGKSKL
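Purified P. pyralis luciferase (10nM final) with 10uM D-luciferin and 10uM ATP (Km levels) in 50mM Tris acetate pH 7.5, 10mM Mg acetate, 0.01% Tween-20, 0.05% BSA; qHTS 6-point titration, ~60 µM downward; luminescence read.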
Each line names hits and unclear results; the compound was inactive in the other large screens. The call rests on the fitted dose curve; in most records, active means well fitted curve in the direction sought with a large enough effect; inconclusive means small, poorly fitted or top-dose-only effect, or another doubt; inactive means no such curve, though single readings can be large; an effect the other way counts as inactive or inconclusive.

Cc1ccc(C#N)c(SCc2nnc(-c3ccc(Cl)cc3)o2)n1	ELG1 genotoxic inconclusive, ELG1 repair inh inconclusive, FLuc modulator 0.43µM
CC1CCc2nc(NC(=O)Nc3ccc4c(c3)OCO4)sc2C1 (stereo unspecified)	ELG1 genotoxic inconclusive, Rab9 prom act 2.51µM, NPC1 prom act 3.16µM, ELG1 repair inh inconclusive, FLuc modulator 1.35µM (no result: SMN2 splice up)
CCC(C)c1ccc(S(=O)(=O)N2CCN(C(C)C(=O)NC3CCCC3)CC2)cc1 (stereo unspecified)	ELG1 repair inh inconclusive (no result: SMN2 splice up)
CS(=O)(=O)c1ccc2nc(NC(=O)CN3C(=O)NC4(CCCC4)C3=O)sc2c1	none (no result: SMN2 splice up)
Cc1cc(OC(C)C(=O)N(Cc2ccco2)Cc2ccccc2F)cc(C)c1Cl (stereo unspecified)	none (no result: ELG1 genotoxic, Rab9 prom act, NPC1 prom act, ELG1 repair inh)
N[C@H](C(=O)O)[C@H](Cc1ccccc1)C(=O)O	none (no result: ELG1 genotoxic, SMN2 splice up, ELG1 repair inh, FLuc modulator)
Cc1ccc(-c2nc(Nc3ccccc3)n[nH]2)cc1	ELG1 genotoxic 0.65µM, SMN2 splice up 3.5µM, Rab9 prom act 0.71µM, NPC1 prom act 0.89µM, ELG1 repair inh inconclusive, FLuc modulator 1.7µM
O=S(=O)(NCC1CCCO1)c1ccc(S(=O)(=O)N(Cc2ccc(F)cc2)Cc2ccccn2)cc1 (stereo unspecified)	none
Cc1c(C)n(CCCN(C)C)c2ncnc(Nc3ccc(F)cc3)c12	none (no result: SMN2 splice up)
COC(=O)c1cc(-c2ccc(C)cc2)c2c(=O)n(C)c(=O)n(C)c2n1	none (no result: ELG1 genotoxic, Rab9 prom act, NPC1 prom act, ELG1 repair inh)
COc1ccc(-c2nnc(SCc3ccccc3F)o2)cc1OC	Rab9 prom act inconclusive, ELG1 repair inh inconclusive, FLuc modulator 24µM
Cc1ccc(NC(=O)CN(C)C(=O)CSc2nnc(NC(C)C)s2)cc1	none (no result: SMN2 splice up)
COc1cc(NS(=O)(=O)c2ccc(C)cc2C)cc(OC)c1OC	ELG1 repair inh 10µM
O=C(Nc1ccc(S(=O)(=O)Nc2ncccn2)cc1)C(F)(F)F	none (no result: SMN2 splice up)
Cc1nccc(-c2ccc(-n3cnc4ccccc43)cc2)n1	ELG1 repair inh 10µM, FLuc modulator inconclusive
COc1cccc(NC(=O)c2ncc(Cl)c(Cl)c2Cl)c1	ELG1 repair inh inconclusive, FLuc modulator 5.4µM
O=C(COC(=O)c1cc(Cl)ccc1O)c1ccc2c(c1)OCO2	NPC1 prom act inconclusive, ELG1 repair inh inconclusive, FLuc modulator 1.9µM (no result: SMN2 splice up)
COc1cccc(/C=N/NC(=O)C(C)n2nc(C)c([N+](=O)[O-])c2C)c1O (stereo unspecified)	ELG1 genotoxic inconclusive, SMN2 splice up inconclusive, FLuc modulator 7.57µM
CCc1ccccc1NC(=O)c1ccc([N+](=O)[O-])s1	ELG1 repair inh 12µM
C/C(=C\C(=O)c1cccnc1)Nc1ccc(O)cc1	ELG1 genotoxic 16.4µM, Rab9 prom act inconclusive, NPC1 prom act inconclusive, ELG1 repair inh inconclusive, FLuc modulator 16.9µM
Cc1cc(F)ccc1S(=O)(=O)N1CCCOC1CNC(=O)C(=O)NCCc1c[nH]c2ccccc12 (stereo unspecified)	ELG1 repair inh 18µM
O=C1/C(=C/c2ccccc2)CCC1C1CCCC1 (stereo unspecified)	ELG1 genotoxic inconclusive, ELG1 repair inh inconclusive, FLuc modulator 1.2µM
CNS(=O)(=O)c1cccc(C(=O)OCC(=O)Nc2ccc(-c3nc4ccc(C)cc4s3)cc2)c1	ELG1 genotoxic 0.731µM, SMN2 splice up 1.12µM, Rab9 prom act inconclusive, NPC1 prom act 0.501µM, ELG1 repair inh inconclusive, FLuc modulator 4.78µM
NC(=O)C1CCN(C(=O)Nc2ccccc2)CC1	none (no result: Rab9 prom act)
c1ccc(-c2nc(-c3cccnc3)n[nH]2)cc1	SMN2 splice up inconclusive, ELG1 repair inh inconclusive, FLuc modulator inconclusive
Cn1c(/C=C/c2cccc([N+](=O)[O-])c2)c([N+](=O)[O-])c(=O)n(C)c1=O	ELG1 repair inh inconclusive (no result: SMN2 splice up)
COc1ccc(-c2nn(-c3ccccc3)cc2/C=C/C(=O)N2CCN(c3ccccn3)CC2)cc1	none
